The campaign covered roughly 300,000 compounds. About 37,000 (12%) were called active. Rule as the data show it: active = max response mostly above about 13% (no sharp cut-off); inactive = mostly below about 14%. The full list was thinned out, with actives kept by preference.

A short description of the experiment: Cycloheximide Counterscreen for Small Molecule Inhibitors of Shiga Toxin. Also: read at 38.3 µM for the half of the compounds with a filed dose; 0% is about no effect. To be noted: cell reporter, cycloheximide protein synthesis inhibition counterscreen; active compounds read high.
In the case of `Cc1ccc(Cn2ccc(NC(=O)C3C4CCC(C4)C3C(=O)O)n2)cc1` (centres undefined), the max response is 1.94% (inactive). `O=C(NCCCN1CCOCC1)c1cc2c(s1)CCC2`: the max response was 15.4% (active). Next, `CCn1c(SC)nc(O)c(C(c2ccc(OC)c(O)c2)c2c(O)nc(SC)n(CC)c2=O)c1=O`: 18.8% (inactive).

In the case of `CCOC(=O)CSc1nnc(-c2ccncc2)o1`, the max response is 1.84% (inactive). Next, `O=C(NN1C(=O)C2C(C1=O)C1C=CC2C12CC2)c1ccccc1Cl` (centres undefined): 0.62% (inactive); `C=CCOc1ccccc1NC(=O)CN1C(=O)CNC1=O`: 0.268% (inactive).

Take `CCOc1ccc(N(CC)S(=O)(=O)c2cccc3nsnc23)cc1`: the max response was -1.34% (inactive). Next, `O=C(Nc1nnc(C2CC2)s1)C1=NN(C2CCS(=O)(=O)C2)C(=O)CC1` (centres undefined): -6.02% (inactive).

For the compound `COc1ccccc1Oc1ccc(N/C=C2/CCCC2=O)cc1`, the max response was 15.4% (active).

`CC(=O)Nc1ccc(CN2CCC(Oc3ccc(C(=O)N4CCCC4)cc3)CC2)cc1`: the max response was -0.693% (inactive).

Consider `O=C(Nc1ccccc1N1CCCC1)c1ccc2ccccc2c1`, for which the max response was 18.5% (inactive).

Turning to `CC(=O)n1c(C=Nc2ccccc2)c(O)c2ccccc21`, the max response is 33.7% (active).

As for `Cc1ccc(NC(=S)NCc2ccccc2Cl)c(C)c1`, the max response was 10.7% (inactive).

As to `O=C(NCc1ccco1)c1cccn2c(=O)c3c4c(sc3nc12)CCCC4`, the max response was 13.5% (inactive).

For the compound `O=C(NCc1ccco1)/C(=C/c1cccc([N+](=O)[O-])c1)NC(=O)c1ccco1`, the max response is 1.87% (inactive). Next, `COc1ccc(OC)c(NC(=O)c2ccc3c(c2)C(=O)N(c2ccc(OC(C)=O)cc2)C3=O)c1`: 2.74% (inactive).

As for `Cc1ccc(C(=O)/C=C/Nc2ccc(S(=O)(=O)Nc3onc(C)c3C)cc2)cc1`, the max response was 48.2% (active).

For the compound `O=C(NC1CCCC1)C(c1ccco1)N(C(=O)c1csnn1)c1ccccc1` (centres undefined), the max response is -5.09% (inactive). Next, `Cc1cccc(NC(=S)NC23CN4CN(CN(C4)C2)C3)c1`: 0.709% (inactive); `COc1ccccc1-c1nc(C#N)c(N2CCC(C(N)=O)CC2)o1`: -3.17% (inactive); `Cc1cc(OC(=O)c2c(Cl)cccc2Cl)nc(C)n1`: -0.567% (inactive).

`O=C(O)Cc1ccc(NC(=O)Nc2cccc3ccccc23)cc1`: the max response is 0.207% (inactive). Next, `O=C(c1cccs1)N(Cc1cc2ccccc2[nH]c1=O)CC1CCCO1` (centres undefined): -1.8% (inactive). Regarding `Cc1ccc(C(=O)NC(=S)Nc2ccc3[nH]c(=O)[nH]c3c2)cc1C`, the max response is 2.1% (inactive). Next, `CCn1c(NC(=O)c2nn(C)cc2Br)nc2ccccc21`: -2.42% (inactive); `CCCCN(CC)C(=O)C1CCCN(S(=O)(=O)c2cccc3nsnc23)C1` (centres undefined): -3.7% (inactive); `COc1ccc(CCN(C)C(=O)C23CC4CC(CC(Cl)(C4)C2)C3)cc1OC`: 6.24% (inactive). On to `Cc1ccccc1N1CCN(S(=O)(=O)c2ccc3ccccc3c2)CC1`, for which the max response was -1.83% (inactive). Next, `Cc1cnc(C(=O)OCC(=O)N2CCc3ccccc32)cn1`: 9.5% (inactive); `CNC(=O)/C(C#N)=C/c1c(F)cccc1Cl`: 15.7% (active); `COCCNC(=O)COc1ccc(C)c(C)c1`: 9.18% (inactive).

For the compound `CC(C)c1c(C(=O)N/N=C/c2ccccc2C(=O)O)nnn1-c1nonc1N`, the max response was 23.4% (inactive). Turning to `CCc1ccccc1NC(=O)CN(c1ccc(OC)cc1OC)S(=O)(=O)c1ccccc1[N+](=O)[O-]`, the max response was 10.7% (inactive). Next, `Cc1ccc(-n2c(O)c(C=Nc3ccc(S(=O)(=O)Nc4ncccn4)cc3)c3ccccc3c2=O)cc1C`: 9.64% (inactive). Next, `Cc1cc(/C=N/NC(=O)c2cccnc2)c(C)n1CC(C)C`: 42.1% (active); `Cc1cnc(NC(=O)Cn2cnc3c2c(=O)n(C)c(=O)n3C)s1`: -4.16% (inactive). Next, `C[C@]1(C(=O)NCCc2c[nH]c3ccccc23)C=C[C@@H](Cc2ccccc2)N1C(=O)c1ccccc1`: 11.9% (inactive); `O=C(N/N=C1\CCSC1)c1cc(Cl)ccc1O`: 18.7% (active); `Cc1ccc(C(=O)N/C(=C\c2cccs2)C(=O)NCCc2ccccn2)cc1C`: 31.4% (active).

Turning to `CCc1cccc(NC(=O)C2CCCN(S(=O)(=O)c3ccc4[nH]c(=O)ccc4c3)C2)c1` (centres undefined), the max response is 14.1% (inactive). Next, `CCc1c(C)nc(N)n2c(SCC(=O)NC3CCCCC3)nnc12`: 11.5% (inactive). For `Cc1c(C)c2ccc(OCC(=O)N3CCN(c4cccc(Cl)c4)CC3)cc2oc1=O`, the max response was -3.72% (inactive).

Turning to `CCOc1cccc2c1OC1(CCCCC1)N1N=C(c3cccnc3)CC21` (centres undefined), the max response is 40.7% (active). Take `COc1ccc(CN2CC(C(=O)NC3CCCCC3)CC2=O)cc1` (centres undefined): the max response was -2% (inactive). Next, `Cc1cc2cc3c(cc2nc1SCC(=O)Nc1c(C)cccc1C)CCC3`: 0.976% (inactive). Next, `CN1C(=O)C(CC(=O)Nc2ccccc2)S/C1=N/c1nccs1` (centres undefined): -0.83% (inactive); `CC(NC(=O)c1ccccc1C(=O)O)c1ccc(-n2ccnc2)cc1` (centres undefined): -1.67% (inactive); `Cc1[nH][nH]c(=O)c1N=Nc1ccccc1`: -2.86% (inactive). Next, `Cc1cccc(NC(=O)N2CCCCCC2)c1C`: 8.83% (inactive).

`COc1ccccc1C(=O)NNC(=O)c1ccc(NC(=O)c2ccccc2)cc1`: the max response was -2.29% (inactive).

`COc1ccccc1Cc1nc(-c2ccc(C)cc2)no1`: the max response was 35.3% (active).

As to `CCOC(=O)N1CCC(N2Cc3cccc(C(=O)Nc4ccc(S(=O)(=O)N(CC)CC)cc4)c3C2=O)CC1`, the max response was -7.45% (inactive). Next, `Cc1ccc(NC(=S)N/N=C2/CCCc3c(C)cc(C)cc32)cc1`: -1.84% (inactive); `CN1CCN(S(=O)(=O)c2cccc(C(=O)Nc3cccc(S(N)(=O)=O)c3)c2)CC1`: 5.45% (inactive). For the compound `CC12COC3(C(=O)Nc4ccc(Cl)cn4)CC1CCC32C` (centres undefined), the max response is -1.53% (inactive). Next, `CCOC(=O)C1CCCN(S(=O)(=O)c2ccc(-n3cnnn3)c(C)c2)C1` (centres undefined): -3.27% (inactive); `COc1ccc(OCC(=O)Nc2ccc(NC(=O)c3ccco3)c(C)c2)cc1`: 6.17% (inactive). For `C#CCSc1nnc(-c2sc3ccccc3c2Cl)o1`, the max response is 46.5% (active). For `CCN(CC)CCCNC(=O)c1c(O)c2cc(F)cc3c2n(c1=O)C(C)CC3` (centres undefined), the max response was -7.23% (inactive).

Values taken from PubChem BioAssay AID2314 (National Center for Advancing Translational Sciences (NCATS), 2010).
